HepG2 viability: kills HepG2 cells in TGF-b inhibitor counter-screen | Potency, µM (doses to about 46.1 µM), for the others: at the top dose activity change, negative = cytotoxicity, hits mostly cytotoxic | HepG2 CAGA-GFP viability, ATP luminescence, 18 h | actives 0.76% (n = 410,000)
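HepG2 CAGA-GFP cells (1000/well, DMEM with 1% FBS) received compound, then TGF-beta at 500 pg/mL final, and were incubated 18 hours at 37 degrees C. Viability was read by CellTiter-Glo luminescence. Media-only wells were set as complete cell-killing and DMSO as no toxicity.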
HT1080 IDH1KD tx: HT-1080 IDH1 knockdown cell toxicity (counter line); actives 2% (n = 360,000); AID 686971; Potency, µM (top dose mostly 46.1 µM), for the others: at the highest dose activity, negative = toxicity, most hits filed as cytotoxic; HT-1080 IDH1 knockdown viability, ATP luminescence, 48 h;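 note: 0% = DMSO wells and -100% = cell-free medium wells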
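IDH1KD HT-1080 cells, 750/well, RPMI + 5% FBS; compound pinned after 2 h settling; 48 h, 37 °C; CellTiter-Glo luminescence; % activity normalised to DMSO and no-cell wells; curves fitted, classed by r2 and efficacy.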
TGFb inhibitor: inhibitors of TGF-b signaling; HepG2 CAGA-GFP TGF-b/SMAD3 reporter, GFP fluorescence, 18 h; TGF-beta stimulated, 500 pg/mL final; Potency, µM (top dose mostly 46.1 µM), without a hit: at the top dose activity, negative = inhibition, actives largely listed as inhibitors; actives 1.2% (n = 410,000); note: % is set by controls: 0 for no effect and ±100 for the full control effect; nearly all actives have a fitted effect of over 65% in size
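Per well, imaged GFP fluorescence of HEPG2 CAGA-GFP cells gives the signal; cells get compound, then TGF-beta (500 pg/mL final), 18 h at 37 degrees C; %Activity versus -TGF-beta and +DMSO controls.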
ATXN2 expr inh: inhibitors of ATXN2 expression; HEK-293 ATXN2-luciferase reporter, luminescence, 24 h; Potency, µM (top dose mostly 57 µM), inactives show at the top dose activity change, negative = inhibition, usual class: inhibitors; actives 0.72% (n = 360,000); note: % is set by controls: 0 for no effect and ±100 for the full control effect; nearly all actives have a fitted effect of over 55% in size
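qHTS (up to 57 uM final) was run with 24 h compound exposure of reporter cells at 37 °C. Each well was multiplexed: SteadyGlo luminescence measured ATXN2-luciferase expression after a fluorogenic Gly-Phe-AFC viability readout (25 uM final).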
S2 tox: viability counter-screen for ATXN expression inhibitors; S2 cells (HEK-293 line with an ATXN2-luciferase reporter) viability, CellTiter-Fluor protease fluorescence, 24 h; Potency, µM (top dose mostly 56.7 µM), actives largely listed as cytotoxic; actives 0.49% (n = 400,000); note: nearly all actives have a fitted effect of over 40% in size
HT1080NT lethal: kills 2HG-producing HT-1080-NT fibrosarcoma cells. HT-1080-NT fibrosarcoma viability, CellTiter-Glo ATP luminescence, 48 h. Potency, µM (titrated, usually from 46.1 µM), inactives show top-dose activity, negative = less viability, usual class: cytotoxic. actives 1.6% (n = 360,000);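 note: NT is the 2HG producing partner of a matched IDH1 knockdown line; 0% = DMSO-treated cells and -100% = media-only wells without cells; nearly all actives have a fitted effect of over 55% in size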
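Fibrosarcoma NT cells, 750 per well in 5% FBS RPMI, were exposed to compound for 48 hours. Viability: CellTiter-Glo luminescence.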
* marks the source's active call; other numbers are inactive results; i = inactive; u = inconclusive; x = not tested or not shown; ! = a repeat was not active; [ ] = remark or other dose. Shown are actives, neighbours in structure and some others; about 3.8% of the full set was active somewhere. Calls come from the whole dose curve; as a rule, active = well fitted curve in the direction sought with a large enough effect; inconclusive = small, poorly fitted or top-dose-only effect, or another doubt; inactive = no such curve, though single readings can be large; an effect the other way counts as inactive or inconclusive. Potency is the fitted concentration of half-maximal effect.

SMILES	HepG2 viability	HT1080 IDH1KD tx	TGFb inhibitor	ATXN2 expr inh	S2 tox	HT1080NT lethal
CCCCCc1cc(=O)oc2c(C(CCN(CC)CC)c3ccc(N(C)C)cc3)c(OC)cc(OC)c12 (stereo not given)	-109%	-25%	u	u	25µM*	18µM*
COc1ccccc1NC(=O)CC1C(=O)NCCN1C(=O)Nc1ccc(Cl)c(Cl)c1 (stereo not given)	-99%	u	u	17%	i	16µM*
O=c1cc(-c2ccccc2)[nH]n1-c1ccc([N+](=O)[O-])cc1	-72%	13µM*	u	u	x	u
CC(=O)Nc1cccc(-c2cc(NC=O)c3ncc(-c4ccc(C(C)=O)cc4)n3c2)c1	-2%	-6%	u	-5%	i	23µM*
O=C(N/N=C/c1ccccn1)c1cc(-c2ccncc2)nc2ccccc12	11%	14%	9%	u	u	9%
COc1ccc(-c2ccc3[nH]c4c(c3c2)CCN2C[C@@H]([C@H](C)OC(=O)Nc3cc(Cl)cc(Cl)c3)[C@@H](N(C)C(=O)Nc3cc(Cl)cc(Cl)c3)C[C@@H]42)cc1	-5%	-4%	9%	-6%	u	-19%
CN(CCCN(Cc1ccc(Cl)cc1)c1ccc(Br)cn1)C(=S)NCCCc1cnc[nH]1	-97%	x	u	x	x	x
O=C(Nc1ccc(N2CCN(Cc3ccccc3F)CC2)cc1)c1ccccc1[N+](=O)[O-]	-25%	-10%	u	-13%	i	-13%
COc1ccc(-c2nn(Cc3ccccc3)cc2C(=O)N2CCN(c3ccccn3)CC2)cc1OC	-31%	7%	-8%	28%	i	2%
CC(C)Cc1ccc(C(C)C(=O)OCc2ccccn2)cc1 (stereo not given)	x	x	x	2%	i	x
COc1ccccc1Cn1c(=S)[nH]c2cc(C(=O)NCCCN3CCOCC3)ccc2c1=O	-21%	u	-1%	-14%	i	16µM*
CCc1cccc2c(C(=O)CN3C(=O)NC(C)(c4cccc5ccccc45)C3=O)c[nH]c12 (stereo not given)	-28%	15µM*	u	-34%	u	u
O=C(c1cn(Cc2ccccc2)nc1-c1ccccc1)N1CCN(c2ccccn2)CC1	-23%	16µM*	-12%	-6%	i	u
COCCn1c(=O)c2c(nc3n2CCCN3CCc2ccc(OC)c(OC)c2)n(C)c1=O	0%	-19%	4%	-21%	i	-12%
O=C1CCCN1c1ccc(S(=O)(=O)Nc2ccc3c(c2)OCCO3)cc1	0%	u	-26%	-18%	i	5µM*
Nc1c(C(=O)c2ccccc2)sc2nsc(SCCN3CCCC3)c12	-36%	23µM*	34%	u	i	12µM*
COc1ccc(/C(C)=N/Nc2nncc3ccccc23)cc1	-5%	2%	u	85%	i	3%
c1ccc(-c2sc3ccccc3c2-c2ccc(OCCN3CCOCC3)cc2)cc1	-15%	-2%	-1%	2%	i	0%
NC(=O)[C@@H]1CCCN1C(=O)c1cc(NC(=O)c2ccccc2)cc2ncn(C3CCCC3)c12	x	x	x	x	i	x
COc1ccc(OC)c(Nc2ncnc3c2cnn3-c2cccc(C)c2)c1	-30%	7.1µM*	5%	4%	i	7.1µM*
CCc1cnc(Nc2nc(C(N)Cc3ccc(F)cc3)cs2)nc1 (stereo not given)	-95%	23µM*	u	u	x	u
CC(C)(C)c1ccc(NC(=O)COC(=O)c2ccc(NS(=O)(=O)c3ccc(F)c(F)c3)cc2)cc1	-46%	-15%	14µM*	6%	i	0%
Cc1ccc(C(=O)c2c(C)oc3c2C(=O)C(=O)c2ccccc2-3)cc1	-62%	u	u	u	x	u
COc1ccccc1-c1cc(C(F)(F)F)nc(N2CCCCC2)n1	4%	13%	-22%	-5%	i	5%
COc1ccc(C[C@H]2CN3C(=NC[C@H]3Cc3ccccc3)N2CCNC(=O)c2ccc(C)c(Br)c2)cc1	-116%	u	u	u	28µM*	-21%
SMILES	HepG2 viability	HT1080 IDH1KD tx	TGFb inhibitor	ATXN2 expr inh	S2 tox	HT1080NT lethal
COc1cc2c3nnc(-c4ccc(F)cc4)c-3cn(Cc3ccccc3)c2cc1OC	-112%	u	71%	16µM*	i	-4%
CCCc1nc2ccc(C)cn2c1Cc1ccc(C)cc1	-22%	u	u	u	25µM*	u
Clc1ccc(C(c2ccccc2)c2c[nH]c3ccccc23)s1 (stereo not given)	-109%	x	u	u	x	x
CCc1nnc(N/N=C/c2ccccc2F)n1N	-106%	u	u	-28%	i	u
CCC[C@@H](C=O)NC(=O)[C@H](CC(C)C)NC(=O)[C@H](CC(C)C)NC(=O)OCc1ccccc1	x	x	x	1.5µM*	x	x
CC(C)(C)c1ccc(C(=O)NCCc2csc3nc(-c4ccccc4F)nn23)cc1	-22%	x	18µM*	0%	u	x
CN(C)c1ccc(/C=C(\C#N)c2ccccc2)cc1	-8%	10µM*	-23%	x	i	12µM*
O=C(c1ccco1)N1CCNCC1	x	x	x	-1%	i	x
COc1cccc2sc(Nc3nc(-c4cc5ccccc5oc4=O)cs3)nc12	-56%	2.1µM*	-16%	-6%	i	5.2µM*
COCCn1c(=S)[nH]c2cc(C(=O)N3CCN(Cc4ccccc4)CC3)ccc2c1=O	x	22%	x	x	x	13%
C/C(=C(/OCCOc1ccc(Cl)cc1)c1ccc(Cl)cc1Cl)n1ccnc1	x	x	x	-27%	i	x
O=C(c1ccco1)N1CCN(c2ncnc3scc(-c4cccs4)c23)CC1	-38%	7.9µM*	-18%	u	i	11µM*
Cc1ccc2nc(NCCN)c3ncc(C)n3c2c1	x	x	x	1.9µM*	x	x
COC(=O)c1ccc2c(c1)N(CC(=O)Nc1cccc(Cl)c1C)C(=O)c1ccccc1S2	-1%	x	-10%	2%	i	x
COc1ccc2c(c1)OC(C)CN(CCNC(=O)c1ccc(-n3cccn3)cc1)C2 (stereo not given)	x	x	x	x	i	x
COc1ccccc1OCC(=O)NNC(=O)Nc1ccc(Cl)cc1	2%	5.8µM*	-23%	-4%	i	18µM*
Brc1ccc(C2C=Cc3ccccc32)cc1 (stereo not given)	3%	x	0%	x	x	x
Oc1cc2c(cc1CN1CCc3ccccc3C1)OCO2	-28%	-2%	u	2%	i	-3%
Cc1cc(NC(=O)NCc2ccc3c(c2)CCN3C(=O)c2ccccc2)ccc1Br	-3%	x	u	x	x	x
Cn1cc(CN2CCCC(C(=O)Nc3cccc(-c4cc5ccccc5[nH]4)c3)C2)cn1 (stereo not given)	-34%	29µM*	u	-38%	i	u
CCOCc1cc(CN2CCN(c3cccc(C(F)(F)F)c3)CC2)c(O)c2ncccc12	-36%	x	2.8µM*	x	x	x
COCCCNC(=O)C[C@@H]1C[C@@]2(C(=O)OC)CC(C)(C)CC=C2N(Cc2cccc3ccccc23)C1=O	x	-14%	x	x	x	-11%
CN(C)CCN(Cc1ccco1)C(=O)c1cc2c(s1)-c1ccccc1OC2	13µM*	x	u	x	x	x

Assay outcomes deposited in PubChem by National Center for Advancing Translational Sciences (NCATS).
